The values below come from PubChem BioAssay AID624296 (National Center for Advancing Translational Sciences (NCATS), 2012).

Out of some 350,000 compounds screened, about 9,900 (2.8%) were called active. Where a call stands in place of a potency, no number is given. About 15% were inconclusive and are not listed. Calls come from the whole dose curve; as a rule, active = well fitted activation curve with a large enough effect; inconclusive = small, poorly fitted or top-dose-only effect; inactive = no such curve, though single readings can be large or run the other way. Only a selection was taken, and actives are over-represented in it overall.
Potency is the fitted concentration of half-maximal effect.

This test in a line: A quantitative high throughput screen for small molecules that induce DNA re-replication in MCF 10a normal breast cells. Note: nearly all actives have a fitted effect of over 50% in size. Particulars: MCF 10A DNA re-replication, Hoechst nuclear intensity, 48 h; series mostly up to 46.1 µM.
In the case of `O=C(Nc1ccccc1)/C(=C/c1ccc([N+](=O)[O-])cc1)NC(=O)c1ccccc1`, the Potency entry was “inactive”. With `CCCOc1ccccc1C1CC(=O)Nc2cc3c(cc21)OCO3` (stereo unspecified), the Potency is 6.51 µM (active). As to `COCCCn1c(-c2cccs2)nc2nc3ccccc3nc21`, the Potency is 18.4 µM (active). The value for `COC(=O)Cc1c(-c2[nH]c3ccccc3c2CC(=O)OC)[nH]c2ccccc12` was “inactive”.

`CCC1([N+](=O)[O-])COC(c2ccc(C)cc2)OC1` (stereo unspecified): the Potency entry was “inactive”.

Consider `O=c1c2cc(Br)ccc2nc(-c2cccc(Cl)c2)n1O`, for which the Potency was 2.91 µM (active). As for `Cn1cccc1C(=O)OCC(=O)NCCc1ccccc1`, the Potency entry was “inactive”. The value for `COc1ccc(S(=O)(=O)N2CCN(CC(=O)N3c4ccccc4CC3C)CC2)cc1OC` (stereo unspecified) was “inactive”. On to `COc1cc(/C=C/CNC[C@H]2O[C@@H](n3cnc(C(N)=O)n3)[C@H](O)[C@@H]2O)ccc1O`, for which the Potency entry was “inactive”. On to `O=S(=O)(c1ccc(F)cc1)N1CCN(Cc2ccccc2C(F)(F)F)CC1`, for which the Potency entry is “inactive”.

As to `Cc1cccc(C)c1NC(=O)C(c1ccccc1)N1CC(=O)Nc2ccccc21` (stereo unspecified), the Potency entry was “inactive”. Regarding `Cc1ccc(NNC(=O)c2c(F)cccc2Cl)cc1Cl`, the Potency entry was “inactive”. On to `COc1cc(OC)c(S(=O)(=O)Nc2ccccc2C(=O)O)cc1S(=O)(=O)Nc1ccccc1C(=O)O`, for which the Potency entry is “inactive”. In the case of `CCOC(=O)c1sc(NC(=O)CSc2nnc(-c3ccco3)o2)c(C(=O)OCC)c1C`, the Potency result is “inactive”.

`O=C(CN1C(=O)NC2(CCCCCCC2)C1=O)NCc1ccc(F)cc1`: the Potency result is “inactive”. Then `C/C(CC(=O)NCc1ccc(Cl)cc1)=N\NC(=O)COc1ccc(C)cc1Br`, with 5.8 µM (active); and `COC(=O)CN(C(=S)Nc1ccc(Cl)cc1)C1CC(=O)N(c2ccc(OC)cc2)C1=O` (stereo unspecified), with “inactive”; and `CCN(CC)S(=O)(=O)c1ccc(CNC(=O)CN2C(=O)NC3(CCc4ccccc43)C2=O)cc1` (stereo unspecified), with “inactive”. Consider `CC(=O)c1c(OCC(=O)N(C)C2CCCCC2)ccc2c(C)cc(=O)oc12`, for which the Potency entry was “inactive”.

As to `COc1cccc(/C=N/Nc2cc(C)nc(-c3ccccc3O)n2)c1O`, the Potency result was “inactive”. As to `CNc1nc(=O)n(C2CCCO2)cc1C` (stereo unspecified), the Potency result is “inactive”. In the case of `O=C(NCc1ccc2c(c1)OCO2)c1cc(F)c(F)cc1Cl`, the Potency result was “inactive”.

With `Cc1noc(C)c1C(=O)N1CCOCC1`, the Potency result is “inactive”. Then `O=S(=O)(NCc1ccccn1)c1ccc(F)cc1`, with “inactive”.

As for `CCOC(=O)c1c(-c2ccccc2)oc2ccc(OCC(N)=O)cc12`, the Potency result was “inactive”. With `CN[C@H](C(=O)NC[C@H]1O[C@@H](n2cnc3c(N)ncnc32)[C@H](O)[C@@H]1O)[C@@H](C)OCc1ccccc1`, the Potency result was “inactive”. Consider `Cc1ccc(-c2cc(=O)c3ccc(F)cc3[nH]2)cc1`, for which the Potency result is “inactive”.

Turning to `O=[N+]([O-])c1cc2ccccc2nc1-c1ccccc1`, the Potency result was “inactive”. Turning to `COc1cc(SC)ccc1C(=O)NNC(=O)C1COc2ccccc2O1` (stereo unspecified), the Potency result was “inactive”. For the molecule `COc1ccc(NC(=O)CNC(=O)Cc2ccccc2)cc1OC`, the Potency entry was “inactive”. As for `Cc1nnc(SCC(=O)N2CCN(c3ccccc3)CC2)n1-c1ccccc1`, the Potency entry is “inactive”. Then `O=C(Nc1cccc(Br)c1)c1ccc2snnc2c1`, with “inactive”; and `Cc1cccc(CC2(O)C(=O)Nc3ccccc32)n1` (stereo unspecified), with “inactive”. Take `CCOc1ccc(N2C(=O)CC(N(CCc3ccc(OC)c(OC)c3)C(=S)Nc3ccccc3)C2=O)cc1` (stereo unspecified): the Potency is 23.1 µM (active). As for `COc1ccc(C2=NN(C(C)=O)C(c3ccccc3)C2)cc1` (stereo unspecified), the Potency entry was “inactive”.

With `O=C(COC(=O)CN1C(=O)C2CCCCC2C1=O)Nc1ccc(F)c(F)c1F` (stereo unspecified), the Potency result was “inactive”. Consider `Cc1cc(S(=O)(=O)c2cc3ccc(O)c(C)c3oc2=O)ccc1F`, for which the Potency is 10.3 µM (active). As to `O=C(Nc1cc(S(=O)(=O)N2CCOCC2)ccc1N1CCOCC1)c1c(F)cccc1Cl`, the Potency result is “inactive”. With `O=C(NN=C1CCC(=NNC(=O)c2cccnc2)CC1)c1cccnc1`, the Potency is 0.58 µM (active). Then `COc1cccc(OC)c1C(=O)Nc1sc2c(c1C(N)=O)CCCC2`, with “inactive”; and `CCN(CC(=O)Nc1ccccc1C(=O)NC1CC1)Cc1cccs1`, with “inactive”; and `O=C(N[C@H]1C/C=C\C(c2cccc(F)c2)N(Cc2ccccc2)C(=O)C1)OCC1c2ccccc2-c2ccccc21` (stereo partly specified), with “inactive”. The value for `CCN(CC)c1ccc(/C=N/NC(=O)CNC(=O)c2cccnc2)cc1` was “inactive”; that for `Cc1ccc2nc(-c3ccncc3)cc(C(=O)Nc3ccc(OC(F)F)cc3)c2c1` was 14.6 µM (active); that for `CCOC(=O)C1CCN(c2ncnc3c2c(-c2ccccc2)cn3-c2ccc(C)cc2)CC1` was “inactive”. On to `CC(C)c1cc(N=O)cc(C(C)C)c1O`, for which the Potency entry was “inactive”. Then `O=C(COC(=O)c1ccc(F)cc1)Nc1ccc2c(c1)OCO2`, with “inactive”; and `N#Cc1c(-c2ccccc2)c(-c2ccccc2)n[nH]c1=O`, with 2.59 µM (active). As for `O=C(C1Cc2ccccc2CN1C(=O)c1ccco1)N1CCN(c2ccccc2)CC1` (stereo unspecified), the Potency entry is “inactive”. For the molecule `N/C(=N\OC(=O)N1c2ccccc2Sc2ccccc21)c1ccc(Br)cc1`, the Potency was 5.17 µM (active). With `Cc1nc(N2CCOCC2)nc2c1CCCC2`, the Potency result is “inactive”. With `Cc1nc2cc(C(F)(F)F)ccc2n1CCNc1nc(-c2cc(Cl)c(N)c(Cl)c2)cs1`, the Potency was 23.1 µM (active).

As for `O=C(/C=C/c1ccc([N+](=O)[O-])o1)NNC(=O)c1ccc(F)cc1`, the Potency was 9.2 µM (active). For `COc1ccc(-c2nc3n(c2Br)CCC3)cc1`, the Potency result was “inactive”. Take `CCOC(=O)c1[nH]c2c(c1-c1ccccc1)C(=O)CC(c1ccc(Cl)cc1)C2` (stereo unspecified): the Potency result is “inactive”. For `CCOC(=O)C1CCN(C(=O)CN2C(=O)NC(C)(c3ccc4cc(OC)ccc4c3)C2=O)CC1` (stereo unspecified), the Potency result is “inactive”. Then `O=S1(=O)CCOC[C@H](Cc2ccccc2)N1Cc1ccccc1Br`, with “inactive”. With `O=C(COC(=O)c1ccncc1)Nc1ccc2c(c1)OCO2`, the Potency entry was “inactive”.

Regarding `CN(C)C(=O)CCc1ccc2c3c([nH]c2c1)[C@]1(C)[C@@H](C(=O)N2CCOCC2)C[C@H](CC(=O)NCCc2ccccn2)C(=O)N1CC3`, the Potency entry is “inactive”.

Consider `O=C1CN(C(=O)COC(=O)/C=C/c2ccc(F)cc2)c2ccccc2N1`, for which the Potency entry was “inactive”. Regarding `O=C(c1ccc2c(c1)C(=O)N(Cc1ccncc1)C2=O)N1CCN(S(=O)(=O)c2ccc(OC(F)(F)F)cc2)CC1`, the Potency result was “inactive”.
